Laboratory results from PubChem BioAssay AID720600 (Broad Institute, 2013).
Results with a measured potency or affinity are listed apart. Results filed as inconclusive are left out. The source made the active and inactive calls.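 How the source made its calls: active means compound whose half-maximal dose for viability loss stays within twice the top tested dose at all three treatment times; inconclusive means treatment times disagree in their calls; inactive means inactive at every treatment time.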

Assay: SNB-19 glioblastoma cell viability loss, dose response, HRAS target identification, Alamar Blue fluorescence, 8/24/48 h, dry powder (AID 720600)

Compound	outcome
Cc1onc(C(=O)N2CCN(C(c3ccncc3)c3ccncc3)CC2)c1[N+](=O)[O-]	inactive
CCC(=O)N(c1ccc(OC)c(Cl)c1)C(C(=O)NCCc1ccccc1)c1cccs1 (configuration not stated)	inactive
